Source: the supplement of paper PMC6411743
± gives the standard deviation of the averaged measurements. Of roughly 6,500 targets only a part is listed; those with the largest changes were picked by preference.

Chain of UniProt Q96ME7 (Q96ME7 whole entry, one chain of several): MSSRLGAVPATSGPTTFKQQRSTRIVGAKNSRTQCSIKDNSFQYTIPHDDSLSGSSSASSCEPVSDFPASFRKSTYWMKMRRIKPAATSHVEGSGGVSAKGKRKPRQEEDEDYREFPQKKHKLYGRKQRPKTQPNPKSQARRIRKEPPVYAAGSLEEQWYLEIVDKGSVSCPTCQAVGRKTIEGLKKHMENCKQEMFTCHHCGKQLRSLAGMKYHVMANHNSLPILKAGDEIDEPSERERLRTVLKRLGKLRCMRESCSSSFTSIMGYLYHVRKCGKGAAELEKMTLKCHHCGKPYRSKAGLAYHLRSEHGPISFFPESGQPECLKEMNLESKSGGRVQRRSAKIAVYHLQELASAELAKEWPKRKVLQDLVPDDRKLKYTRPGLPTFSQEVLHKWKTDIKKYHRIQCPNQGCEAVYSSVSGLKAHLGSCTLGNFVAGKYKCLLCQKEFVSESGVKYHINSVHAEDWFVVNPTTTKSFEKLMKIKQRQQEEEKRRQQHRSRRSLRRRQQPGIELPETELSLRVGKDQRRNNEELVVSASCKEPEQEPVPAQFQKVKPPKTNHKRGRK
Chain of UniProt O75955 (O75955 whole entry, one chain of several): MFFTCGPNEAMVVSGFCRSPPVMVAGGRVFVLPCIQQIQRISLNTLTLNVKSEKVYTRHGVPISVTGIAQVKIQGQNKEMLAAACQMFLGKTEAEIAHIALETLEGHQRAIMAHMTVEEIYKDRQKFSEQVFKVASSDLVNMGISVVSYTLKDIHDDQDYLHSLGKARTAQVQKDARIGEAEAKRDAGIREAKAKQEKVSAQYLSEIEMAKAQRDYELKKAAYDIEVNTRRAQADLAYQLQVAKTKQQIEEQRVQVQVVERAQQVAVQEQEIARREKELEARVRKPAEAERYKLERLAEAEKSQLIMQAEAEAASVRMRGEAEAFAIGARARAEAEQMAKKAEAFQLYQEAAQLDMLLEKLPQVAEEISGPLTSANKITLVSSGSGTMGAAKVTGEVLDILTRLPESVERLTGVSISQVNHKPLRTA
Chain of UniProt Q96ER3 (Q96ER3 whole entry, one chain of several): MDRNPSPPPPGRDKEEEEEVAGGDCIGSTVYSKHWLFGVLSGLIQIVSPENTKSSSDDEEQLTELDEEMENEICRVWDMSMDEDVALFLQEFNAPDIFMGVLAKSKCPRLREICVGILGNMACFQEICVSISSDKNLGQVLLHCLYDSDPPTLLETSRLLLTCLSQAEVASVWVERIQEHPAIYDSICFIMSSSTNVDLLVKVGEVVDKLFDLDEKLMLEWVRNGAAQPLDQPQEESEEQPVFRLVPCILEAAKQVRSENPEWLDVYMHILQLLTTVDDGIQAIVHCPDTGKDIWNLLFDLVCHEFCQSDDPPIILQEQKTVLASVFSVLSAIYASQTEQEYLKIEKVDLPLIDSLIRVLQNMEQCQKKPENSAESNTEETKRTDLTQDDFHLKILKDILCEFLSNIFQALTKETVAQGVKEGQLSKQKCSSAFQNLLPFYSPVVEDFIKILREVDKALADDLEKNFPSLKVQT
Chain of UniProt P49821 (P49821 whole entry, one chain of several): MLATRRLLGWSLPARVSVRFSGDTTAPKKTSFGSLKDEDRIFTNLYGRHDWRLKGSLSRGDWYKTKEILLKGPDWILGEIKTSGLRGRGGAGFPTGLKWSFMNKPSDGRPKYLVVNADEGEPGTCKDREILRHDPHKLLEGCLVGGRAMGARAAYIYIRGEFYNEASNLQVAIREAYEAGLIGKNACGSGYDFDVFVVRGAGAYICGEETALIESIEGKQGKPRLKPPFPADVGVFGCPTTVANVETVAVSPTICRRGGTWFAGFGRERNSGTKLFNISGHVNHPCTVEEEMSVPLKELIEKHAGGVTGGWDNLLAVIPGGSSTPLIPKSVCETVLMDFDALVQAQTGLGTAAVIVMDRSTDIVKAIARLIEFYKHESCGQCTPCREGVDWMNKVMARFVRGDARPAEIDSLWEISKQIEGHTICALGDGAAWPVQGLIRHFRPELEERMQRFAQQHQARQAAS
Chain of UniProt O43865 (O43865 whole entry): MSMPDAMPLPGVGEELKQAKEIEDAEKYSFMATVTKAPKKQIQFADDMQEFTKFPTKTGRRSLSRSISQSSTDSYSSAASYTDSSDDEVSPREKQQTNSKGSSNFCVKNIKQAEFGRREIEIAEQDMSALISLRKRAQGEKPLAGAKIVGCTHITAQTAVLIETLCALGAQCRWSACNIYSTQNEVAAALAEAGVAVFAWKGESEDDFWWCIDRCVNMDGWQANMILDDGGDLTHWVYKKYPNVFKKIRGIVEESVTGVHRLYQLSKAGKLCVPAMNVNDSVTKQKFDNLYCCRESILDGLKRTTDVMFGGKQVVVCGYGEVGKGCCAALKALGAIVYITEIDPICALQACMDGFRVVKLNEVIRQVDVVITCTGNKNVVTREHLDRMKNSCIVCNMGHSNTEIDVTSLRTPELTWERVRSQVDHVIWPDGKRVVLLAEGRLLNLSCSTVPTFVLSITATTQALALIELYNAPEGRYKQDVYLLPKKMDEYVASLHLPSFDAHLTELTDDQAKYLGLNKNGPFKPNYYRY
Chain of UniProt Q8NEM7 (Q8NEM7 whole entry, one chain of several): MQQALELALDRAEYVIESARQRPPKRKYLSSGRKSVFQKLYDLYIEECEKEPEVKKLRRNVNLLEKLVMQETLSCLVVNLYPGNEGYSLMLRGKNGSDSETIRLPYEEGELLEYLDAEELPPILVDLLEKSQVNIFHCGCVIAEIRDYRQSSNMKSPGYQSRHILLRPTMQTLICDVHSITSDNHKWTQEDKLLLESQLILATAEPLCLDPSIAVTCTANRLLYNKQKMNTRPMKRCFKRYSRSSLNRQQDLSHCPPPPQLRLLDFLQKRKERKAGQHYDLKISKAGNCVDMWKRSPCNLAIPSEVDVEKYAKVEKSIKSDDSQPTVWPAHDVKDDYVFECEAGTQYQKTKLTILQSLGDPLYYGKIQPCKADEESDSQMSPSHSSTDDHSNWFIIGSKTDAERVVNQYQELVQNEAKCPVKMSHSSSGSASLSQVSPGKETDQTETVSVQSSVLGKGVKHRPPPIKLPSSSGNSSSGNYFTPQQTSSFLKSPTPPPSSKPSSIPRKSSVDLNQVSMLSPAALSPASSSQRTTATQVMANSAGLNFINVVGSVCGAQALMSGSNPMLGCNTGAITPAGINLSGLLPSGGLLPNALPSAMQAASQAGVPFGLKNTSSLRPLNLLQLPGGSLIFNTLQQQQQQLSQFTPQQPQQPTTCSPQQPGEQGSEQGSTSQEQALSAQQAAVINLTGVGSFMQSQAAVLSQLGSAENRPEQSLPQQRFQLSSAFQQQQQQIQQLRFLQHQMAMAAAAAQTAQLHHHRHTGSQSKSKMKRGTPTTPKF
Chain of UniProt Q8WWI1 (Q8WWI1 whole entry, one chain of several): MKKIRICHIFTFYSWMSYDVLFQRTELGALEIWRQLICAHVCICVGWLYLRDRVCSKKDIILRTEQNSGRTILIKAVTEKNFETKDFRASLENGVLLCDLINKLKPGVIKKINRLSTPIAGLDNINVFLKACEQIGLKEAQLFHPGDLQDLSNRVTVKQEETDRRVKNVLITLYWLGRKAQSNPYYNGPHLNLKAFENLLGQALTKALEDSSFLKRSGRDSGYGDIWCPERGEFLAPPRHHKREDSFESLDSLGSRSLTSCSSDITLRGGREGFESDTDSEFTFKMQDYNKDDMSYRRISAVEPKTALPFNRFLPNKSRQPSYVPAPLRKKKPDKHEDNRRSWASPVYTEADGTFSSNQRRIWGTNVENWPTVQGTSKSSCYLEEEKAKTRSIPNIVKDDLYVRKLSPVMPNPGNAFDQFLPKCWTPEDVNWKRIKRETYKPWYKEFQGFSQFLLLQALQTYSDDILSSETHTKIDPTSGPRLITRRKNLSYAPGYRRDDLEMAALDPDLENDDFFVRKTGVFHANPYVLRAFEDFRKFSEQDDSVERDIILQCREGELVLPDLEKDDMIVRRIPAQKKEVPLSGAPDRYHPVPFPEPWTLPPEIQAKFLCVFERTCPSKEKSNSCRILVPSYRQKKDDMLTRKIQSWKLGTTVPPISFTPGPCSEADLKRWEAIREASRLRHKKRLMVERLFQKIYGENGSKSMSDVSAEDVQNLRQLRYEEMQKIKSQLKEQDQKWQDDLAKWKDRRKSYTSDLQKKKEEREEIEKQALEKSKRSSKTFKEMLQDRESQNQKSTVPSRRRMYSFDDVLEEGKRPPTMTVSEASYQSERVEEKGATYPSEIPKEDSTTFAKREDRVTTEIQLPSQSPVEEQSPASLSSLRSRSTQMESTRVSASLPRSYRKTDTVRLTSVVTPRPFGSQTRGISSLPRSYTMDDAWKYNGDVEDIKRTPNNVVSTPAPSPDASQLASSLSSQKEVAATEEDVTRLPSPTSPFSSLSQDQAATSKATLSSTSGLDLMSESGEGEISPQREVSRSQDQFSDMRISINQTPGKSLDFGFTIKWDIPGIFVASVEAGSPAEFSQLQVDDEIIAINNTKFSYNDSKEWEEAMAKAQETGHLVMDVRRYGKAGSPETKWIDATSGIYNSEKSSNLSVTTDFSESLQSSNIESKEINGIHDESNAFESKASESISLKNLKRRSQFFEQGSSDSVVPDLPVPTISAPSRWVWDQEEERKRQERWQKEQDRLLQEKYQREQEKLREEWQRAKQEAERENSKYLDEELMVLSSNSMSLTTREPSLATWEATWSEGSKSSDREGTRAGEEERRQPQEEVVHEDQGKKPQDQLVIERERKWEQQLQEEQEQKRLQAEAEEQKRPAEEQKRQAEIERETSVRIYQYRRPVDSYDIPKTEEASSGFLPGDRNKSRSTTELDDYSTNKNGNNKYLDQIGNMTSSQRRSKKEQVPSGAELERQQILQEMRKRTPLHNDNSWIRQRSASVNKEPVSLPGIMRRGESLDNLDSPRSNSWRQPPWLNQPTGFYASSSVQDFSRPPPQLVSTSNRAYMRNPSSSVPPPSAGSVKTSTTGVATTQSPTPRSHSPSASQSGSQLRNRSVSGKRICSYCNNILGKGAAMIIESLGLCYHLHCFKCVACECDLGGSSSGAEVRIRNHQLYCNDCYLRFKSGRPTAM

The targets below were run with Nc1ncnc2c1ncn2[C@@H]1O[C@H](COP(=O)(O)OP(=O)(O)OP(=O)(O)O)[C@@H](O)[C@H]1O [adenosine triphosphate] (assay: NP40-soluble protein abundance relative to vehicle (solubility fold change) (ratio); higher = more soluble protein in presence of ATP). Conditions: concentration: 10mM.
Summary of the method: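 Eight concentrations, 0.1 to 10 mM, were tested on Jurkat crude lysate for 10 min at room temperature and then 3 min at 37 °C, in three independent experiments. The lysate was solubilised with 0.8% NP40 and benzonase, ultracentrifuged, and the supernatant TMT-labelled for LC-MS/MS. Each value is the fold change against the detergent-processed vehicle in its own replicate, from vsn-normalised intensities.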
With G3V0I5|P49821|P49821-2 (UniProt P49821) the NP40-soluble protein abundance was 0.953 ± 0.046. SETD1A (UniProt O15047) gave an NP40-soluble protein abundance of 0.997 ± 0.046. MYO1G (UniProt B0I1T2) gave an NP40-soluble protein abundance of 3.52 ± 0.5. For “H0YM92|J3KMZ9|P01130|P01130-5|H0YMD1|P01130-4 (UniProt P01130)”, the NP40-soluble protein abundance was 0.987 ± 0.016. “A2ABJ5|O75955|A0A140T9R1 (UniProt O75955)” was tested, and the NP40-soluble protein abundance was 0.916 ± 0.052. Work on DHX15 (UniProt O43143) yielded an NP40-soluble protein abundance of 1.29 ± 0.044. For “F6S7C4|Q8NEM7|Q8NEM7-2|Q8NEM7-3|R4GND2 (UniProt Q8NEM7)”, the NP40-soluble protein abundance was 1.2 ± 0.11. In the case of I3L2M1|J3KNL2|Q8WYJ6 (UniProt Q8WYJ6), the NP40-soluble protein abundance is reported as 0.941 ± 0.033. For G3XAG1|Q96ME7|Q96ME7-3 (UniProt Q96ME7), the NP40-soluble protein abundance was 2.06 ± 0.081. For B0QY89|Q9Y262 (UniProt Q9Y262), the NP40-soluble protein abundance was 1.7 ± 0.12. With UniProt O14776|O14776-2 the NP40-soluble protein abundance was 1.02 ± 0.013. H3BSH7|Q969X6|Q969X6-3 (UniProt Q969X6) showed an NP40-soluble protein abundance of 1.78 ± 0.047. In the case of “M0QZM1|M0R019|P52272|P52272-2 (UniProt P52272)”, the NP40-soluble protein abundance is reported as 1.06 ± 0.024. J3KQ34|Q9H9Q2 (UniProt Q9H9Q2) gave an NP40-soluble protein abundance of 0.77 ± 0.1. B4DHE8|Q96DH6 (UniProt Q96DH6) was tested, and the NP40-soluble protein abundance was 0.972 ± 0.079. E9PL53|J3KND1 (UniProt Q96ER3) gave an NP40-soluble protein abundance of 0.925 ± 0.011. In the case of “C9J381|P20839|P20839-2|P20839-3|P20839-4|P20839-5|P20839-6|P20839-7 (UniProt P20839)”, the NP40-soluble protein abundance is reported as 0.581 ± 0.033. In the case of NUDT21 (UniProt O43809), the NP40-soluble protein abundance is reported as 2.213 ± 0.019. Work on UniProt O43865 yielded an NP40-soluble protein abundance of 0.969 ± 0.043. Work on A0A087X176|Q6ZRP7 (UniProt Q6ZRP7) yielded an NP40-soluble protein abundance of 0.96 ± 0.037. For E9PEN0|Q8WYH8|Q8WYH8-2 (UniProt Q8WYH8), the NP40-soluble protein abundance was 1.86 ± 0.39. H3BUX2|J3KNF8|O43169 (UniProt O43169) showed an NP40-soluble protein abundance of 0.781 ± 0.084. For F5H527|Q76I76 (UniProt Q76I76), the NP40-soluble protein abundance was 0.995 ± 0.062. M0R042|P04350 (UniProt P04350) showed an NP40-soluble protein abundance of 0.955 ± 0.071. PSMD12 (UniProt O00232) gave an NP40-soluble protein abundance of 0.885 ± 0.035. In the case of J3QTA6|Q9BRQ6 (UniProt Q9BRQ6), the NP40-soluble protein abundance is reported as 0.874 ± 0.067. Work on MAN2B1 (UniProt O00754) yielded an NP40-soluble protein abundance of 0.93 ± 0.018. Target G5E9V5|G5E9W7|P82650 (UniProt P82650) has an NP40-soluble protein abundance of 0.867 ± 0.1. I3L0W4|Q96F10 (UniProt Q96F10) was tested, and the NP40-soluble protein abundance was 0.944 ± 0.035. Target A0A0C4DGB9|Q9H2U2 (UniProt Q9H2U2) has an NP40-soluble protein abundance of 0.919 ± 0.037. In the case of “H3BPD5|P78549|P78549-2|P78549-3 (UniProt P78549)”, the NP40-soluble protein abundance is reported as 1.89 ± 0.12. “G3XAC1|Q9BXS9|Q9BXS9-3|Q9BXS9-7|A0A0C4DFT5|Q9BXS9-4|Q9BXS9-5 (UniProt Q9BXS9)” gave an NP40-soluble protein abundance of 0.863 ± 0.071. Target E5RG17|Q6P1N9 (UniProt Q6P1N9) has an NP40-soluble protein abundance of 0.968 ± 0.019. Work on “B1AKN5|B1AKN7|B1AKN8|Q12857|Q12857-3|Q12857-4|B1AKN6|S4R3K4|Q12857-2 (UniProt Q12857)” yielded an NP40-soluble protein abundance of 1.13 ± 0.033. Target “J3KP06|Q8WWI1|Q8WWI1-2|Q8WWI1-3|Q8WWI1-4 (UniProt Q8WWI1)” has an NP40-soluble protein abundance of 1.96 ± 0.042. With K7ELH7|K7ENE2|Q8IVV7 (UniProt Q8IVV7) the NP40-soluble protein abundance was 0.92918 ± 9.2e-06.
